Reference: the supplement of paper PMC8728848
This is one part of a sample in which the strongest signals are shown more often than they occur.

Experiments:
Experiment in all cases: glycan array binding signal (z-score within array); higher = stronger binding
Settings in all cases: glycan notation: IUPAC condensed, linker removed
[1] = molecular target: Fuc(a1-2)Gal(b1-3)GlcNAc(b1-2)Man(a1-3)[Fuc(a1-2)Gal(b1-3)GlcNAc(b1-2)Man(a1-6)]Man(b1-4)GlcNAc(b1-4)GlcNAc
How it was run: (§1)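 Columns mapping to the same glycan were averaged after glycan names were converted to IUPAC-condensed notation. The data come from 3228 arrays in the Consortium for Functional Glycomics database, limited to those with an available protein sequence. Binding is reported as a within-array Z-score averaged across arrays of one protein sequence and across linkers.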

[2] = molecular target: Fuc(a1-2)Gal(b1-3)GlcNAc(b1-3)GalNAc
How it was run: as §1

[3] = molecular target: Fuc(a1-2)Gal(b1-4)GlcNAc6S
How it was run: as §1

[4] = molecular target: Fuc(a1-2)Gal(b1-4)[Fuc(a1-3)]GlcNAc
How it was run: as §1

[5] = molecular target: Fuc(a1-2)Gal(b1-4)[Fuc(a1-3)]GlcNAc(b1-2)[Fuc(a1-2)Gal(b1-4)[Fuc(a1-3)]GlcNAc(b1-4)]Man(a1-3)[Fuc(a1-2)Gal(b1-4)[Fuc(a1-3)]GlcNAc(b1-2)Man(a1-6)]Man(b1-4)GlcNAc(b1-4)GlcNAc
How it was run: as §1

[6] = molecular target: Fuc(a1-2)[Gal(a1-3)]Gal(b1-3)GlcNAc
How it was run: as §1

[7] = molecular target: Fuc(a1-2)[Gal(a1-3)]Gal(b1-4)GlcNAc(b1-2)Man(a1-3)[Fuc(a1-2)[Gal(a1-3)]Gal(b1-4)GlcNAc(b1-2)Man(a1-6)]Man(b1-4)GlcNAc(b1-4)GlcNAc
How it was run: as §1

[8] = molecular target: Fuc(a1-2)[GalNAc(a1-3)]Gal(b1-4)Glc
How it was run: as §1

[9] = molecular target: Fuc(a1-2)[GalNAc(a1-3)]Gal(b1-4)GlcNAc(b1-3)GalNAc
How it was run: as §1

[10] = molecular target: Fuc(a1-3)[Gal(b1-4)]GlcNAc(b1-2)Man(a1-3)[Fuc(a1-3)[Gal(b1-4)]GlcNAc(b1-2)Man(a1-6)]Man(b1-4)GlcNAc(b1-4)[Fuc(a1-6)]GlcNAc
How it was run: as §1

[11] = molecular target: Gal(a1-3)Gal(b1-3)GlcNAc(b1-3)GalNAc
How it was run: as §1

[12] = molecular target: Gal(b1-3)GlcNAc(a1-3)Gal(b1-4)GlcNAc
How it was run: as §1

[13] = molecular target: Gal(b1-3)GlcNAc(b1-3)Gal(b1-4)[Fuc(a1-3)]GlcNAc
How it was run: as §1

[14] = molecular target: Gal(b1-3)GlcNAc(b1-3)Gal(b1-4)[Fuc(a1-3)]GlcNAc(b1-6)[Gal(b1-3)GlcNAc(b1-3)]Gal(b1-4)Glc
How it was run: as §1

[15] = molecular target: Gal(b1-3)GlcNAc(b1-3)GalNAc
How it was run: as §1

[16] = molecular target: Gal(b1-4)GlcNAc(b1-3)Gal(b1-3)GlcNAc
How it was run: as §1

[17] = molecular target: Gal(b1-4)GlcNAc(b1-3)Gal(b1-4)GlcNAc(b1-2)[Gal(b1-4)GlcNAc(b1-3)Gal(b1-4)GlcNAc(b1-6)]Man(a1-6)[Gal(b1-4)GlcNAc(b1-3)Gal(b1-4)GlcNAc(b1-2)Man(a1-3)]Man(b1-4)GlcNAc(b1-4)[Fuc(a1-6)]GlcNAc
How it was run: as §1

[18] = molecular target: Gal(b1-4)GlcNAc(b1-3)Gal(b1-4)GlcNAc(b1-3)Gal(b1-4)GlcNAc(b1-3)Gal(b1-4)GlcNAc(b1-3)Gal(b1-4)GlcNAc(b1-2)Man(a1-3)[Gal(b1-4)GlcNAc(b1-3)Gal(b1-4)GlcNAc(b1-3)Gal(b1-4)GlcNAc(b1-3)Gal(b1-4)GlcNAc(b1-3)Gal(b1-4)GlcNAc(b1-2)Man(a1-6)]Man(b1-4)GlcNAc(b1-4)GlcNAc
How it was run: as §1

[19] = molecular target: Gal(b1-4)GlcNAc(b1-3)Gal(b1-4)GlcNAc(b1-6)[Gal(b1-3)]GalNAc
How it was run: as §1

[20] = molecular target: Gal(b1-4)GlcNAc(b1-6)[Gal(b1-4)GlcNAc(b1-3)]GalNAc
How it was run: as §1

Gal3S(b1-3)GlcNAc = molecular target: Gal3S(b1-3)GlcNAc
How it was run: as §1

Gal3S(b1-4)Glc6S = molecular target: Gal3S(b1-4)Glc6S
How it was run: as §1

Gal6S(b1-4)Glc6S = molecular target: Gal6S(b1-4)Glc6S
How it was run: as §1

[21] = molecular target: GalNAc(b1-3)Gal(a1-4)Gal(b1-4)GlcNAc
How it was run: as §1

GalNAc(b1-3)GlcNAc = molecular target: GalNAc(b1-3)GlcNAc
How it was run: as §1

[22] = molecular target: GalNAc3S(b1-4)[Fuc(a1-3)]GlcNAc
How it was run: as §1

[23] = molecular target: GlcNAc(a1-4)Gal(b1-4)GlcNAc(b1-3)Gal(b1-4)[Fuc(a1-3)]GlcNAc(b1-3)Gal(b1-4)[Fuc(a1-3)]GlcNAc
How it was run: as §1

[24] = molecular target: GlcNAc(b1-2)[GlcNAc(b1-4)]Man(a1-3)[GlcNAc(b1-2)Man(a1-6)]Man(b1-4)GlcNAc(b1-4)GlcNAc
How it was run: as §1

[25] = molecular target: GlcNAc(b1-2)[GlcNAc(b1-4)]Man(a1-3)[GlcNAc(b1-4)][GlcNAc(b1-2)Man(a1-6)]Man(b1-4)GlcNAc(b1-4)GlcNAc
How it was run: as §1

[26] = molecular target: GlcNAc(b1-3)Gal(b1-4)GlcNAc(b1-3)Gal(b1-4)GlcNAc(b1-2)Man(a1-3)[GlcNAc(b1-3)Gal(b1-4)GlcNAc(b1-3)Gal(b1-4)GlcNAc(b1-2)Man(a1-6)]Man(b1-4)GlcNAc(b1-4)GlcNAc
How it was run: as §1

[27] = molecular target: Neu5Ac(a2-3)Gal(b1-3)[Fuc(a1-4)]GlcNAc(b1-3)Gal(b1-3)[Fuc(a1-4)]GlcNAc
How it was run: as §1

[28] = molecular target: Neu5Ac(a2-3)Gal(b1-4)GlcNAc(b1-2)[Neu5Ac(a2-3)Gal(b1-4)GlcNAc(b1-6)]Man(a1-6)[Neu5Ac(a2-3)Gal(b1-4)GlcNAc(b1-2)Man(a1-3)]Man(b1-4)GlcNAc(b1-4)GlcNAc
How it was run: as §1

[29] = molecular target: Neu5Ac(a2-3)Gal(b1-4)GlcNAc(b1-3)Gal(b1-4)[Fuc(a1-3)]GlcNAc
How it was run: as §1

[30] = molecular target: Neu5Ac(a2-3)Gal(b1-4)GlcNAc(b1-3)GalNAc
How it was run: as §1

[31] = molecular target: Neu5Ac(a2-3)Gal(b1-4)GlcNAc(b1-6)GalNAc
How it was run: as §1

[32] = molecular target: Neu5Ac(a2-3)Gal(b1-4)GlcNAc6S
How it was run: as §1

[33] = molecular target: Neu5Ac(a2-3)Gal(b1-4)[Fuc(a1-3)]GlcNAc
How it was run: as §1

[34] = molecular target: Neu5Ac(a2-3)Gal(b1-4)[Fuc(a1-3)]GlcNAc(b1-3)GalNAc
How it was run: as §1

[35] = molecular target: Neu5Ac(a2-6)Gal(b1-4)GlcNAc
How it was run: as §1

[36] = molecular target: Neu5Ac(a2-6)Gal(b1-4)GlcNAc(b1-3)Gal(b1-3)GlcNAc
How it was run: as §1

[37] = molecular target: Neu5Ac(a2-6)Gal(b1-4)GlcNAc(b1-6)[Gal(b1-3)GlcNAc(b1-3)]Gal(b1-4)Glc
How it was run: as §1

[38] = molecular target: Neu5Ac(a2-6)GalNAc(b1-4)GlcNAc
How it was run: as §1

[39] = molecular target: Neu5Ac9Ac(a2-3)Gal(b1-4)GlcNAc
How it was run: as §1

B1: Clec39 (Caenorhabditis elegans) (protein)
chain: MTSFYDNSSSSSKPVPLKTSRAQKIQILIFDNWKLILYGAISTLILVLAIMFSTLFFALPAANCDENSEPTKYYTTNAEITTTITTTNQKTTSTASSHLTTISSSATQIYSESSSSSTSQSTFTQSPPEISTTTIAPSDFSCQHGFTLVNNKCWKLVTSNQARPDADKICNGYGGATLFSIKSEQDNRAMIHFVKGQDIDFLWSGLLCSAGEPISCIWDIENGSTANYSNFADGFPNIVYGNCVYFITSGDEAGQWGNEQCGQVMNFVCELPATFQGKDGCKNNYEKSCYLRFDLNLTVPQAQNFCLEKCANLVSIHSANEVRFIMTIYDFIGEILIGALAPAQDFIYWLDGTPANYNNLKFFYNSTCVHMTVAPGMQNVGKWFTRFCTETGKFLCKRSIKNSCT
[1]
  glycan array binding signal (z-score): 2.06
[2]
  glycan array binding signal (z-score): 1.86
[3]
  glycan array binding signal (z-score): -0.018
[4]
  glycan array binding signal (z-score): 0.187
[5]
  glycan array binding signal (z-score): 3.52
[6]
  glycan array binding signal (z-score): -0.274
[7]
  glycan array binding signal (z-score): 3.03
[8]
  glycan array binding signal (z-score): 2.18
[9]
  glycan array binding signal (z-score): -0.527
[10]
  glycan array binding signal (z-score): 4.38
[11]
  glycan array binding signal (z-score): -0.178
[12]
  glycan array binding signal (z-score): -0.68
[13]
  glycan array binding signal (z-score): -0.715
[14]
  glycan array binding signal (z-score): 0.976
[15]
  glycan array binding signal (z-score): -0.666
[16]
  glycan array binding signal (z-score): -0.657
[17]
  glycan array binding signal (z-score): 0.173
[18]
  glycan array binding signal (z-score): 3.63
[19]
  glycan array binding signal (z-score): 0.593
[20]
  glycan array binding signal (z-score): 5.43
Gal3S(b1-3)GlcNAc
  glycan array binding signal (z-score): -0.524
Gal3S(b1-4)Glc6S
  glycan array binding signal (z-score): 0.293
Gal6S(b1-4)Glc6S
  glycan array binding signal (z-score): 2
[21]
  glycan array binding signal (z-score): 1.49
GalNAc(b1-3)GlcNAc
  glycan array binding signal (z-score): -0.927
[22]
  glycan array binding signal (z-score): 1.07
[23]
  glycan array binding signal (z-score): 3.59
[24]
  glycan array binding signal (z-score): 0.095
[25]
  glycan array binding signal (z-score): 0.673
[26]
  glycan array binding signal (z-score): 0.778

B2: ArathEULS3 (Arabidopsis thaliana), Q945P1 (protein)
chain: MEHHHQHHRHHQRDDGEDDRQSFGVPPPHVDAPPQPHGLYQSQPHFDPYAPTPQAPAPYRSETQFEPHAPPPYRSEPYFETPAPPPSFGHVSHVGHQSPNESYPPEHHRYGGYQQPSNSLLESHGDHSGVTHVAHHSSNQPQSSSGVYHKPDENRLPDNLAGLAGRATVKVYSKAEPNYNLTIRDGKVILAPADPSDEAQHWYKDEKYSTKVKDADGHPCFALVNKATGEAMKHSVGATHPVHLIRYVPDKLDESVLWTESKDFGDGYRTIRMVNNTRLNVDAYHGDSKSGGVRDGTTIVLWDWNKGDNQLWKIFPFILEQKLISEEDLNSAVDHHHHHH
[27]
  glycan array binding signal (z-score): -0.244
[28]
  glycan array binding signal (z-score): 1.98
[29]
  glycan array binding signal (z-score): -0.229
[30]
  glycan array binding signal (z-score): -0.326
[31]
  glycan array binding signal (z-score): -0.302
[32]
  glycan array binding signal (z-score): -0.173
[33]
  glycan array binding signal (z-score): 1.79
[34]
  glycan array binding signal (z-score): 2
[35]
  glycan array binding signal (z-score): 0.011
[36]
  glycan array binding signal (z-score): -0.157
[37]
  glycan array binding signal (z-score): -0.239
[38]
  glycan array binding signal (z-score): -0.302
[39]
  glycan array binding signal (z-score): -0.232
